Sampled rows, rich in hits. Any-hit rate of the full collection: about 18%.
TDP1 cell noCPT = qHTS for Inhibitors of human tyrosyl-DNA phosphodiesterase 1 (TDP1): qHTS in cells in absence of CPT; AID 686978, 2013; hit rate 15% among 420,000; DT40 Tdp1-/- hTDP1 cells, no CPT, ATP luminescence, 48 h; Potency, µM (doses to about 46.2 µM), without a hit: at the top dose activity change, negative = growth inhibition, usual class: inhibitors; note: nearly all actives have a fitted effect of over 55% in size
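Luminescent ATP content (CellTiter-Glo) served as the growth readout. Knockout chicken DT40 cells expressing human TDP1 were exposed to compounds without camptothecin for a minimum 48 hr at 37 °C.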
PLK1 PBD inh = inhibitors of human PLK1 polo-box domain binding | P53350 | Plk1 PBD binding of FITC phosphopeptide, fluorescence polarization | Potency, µM, inactives show max response, negative = inhibition, actives largely listed as inhibitors | hit rate 2.8% among 360,000; note: series mostly up to about 57 µM; nearly all actives have a fitted effect of over 65% in size
Target sequence (P53350 whole entry, looked up, the tested form may be a part): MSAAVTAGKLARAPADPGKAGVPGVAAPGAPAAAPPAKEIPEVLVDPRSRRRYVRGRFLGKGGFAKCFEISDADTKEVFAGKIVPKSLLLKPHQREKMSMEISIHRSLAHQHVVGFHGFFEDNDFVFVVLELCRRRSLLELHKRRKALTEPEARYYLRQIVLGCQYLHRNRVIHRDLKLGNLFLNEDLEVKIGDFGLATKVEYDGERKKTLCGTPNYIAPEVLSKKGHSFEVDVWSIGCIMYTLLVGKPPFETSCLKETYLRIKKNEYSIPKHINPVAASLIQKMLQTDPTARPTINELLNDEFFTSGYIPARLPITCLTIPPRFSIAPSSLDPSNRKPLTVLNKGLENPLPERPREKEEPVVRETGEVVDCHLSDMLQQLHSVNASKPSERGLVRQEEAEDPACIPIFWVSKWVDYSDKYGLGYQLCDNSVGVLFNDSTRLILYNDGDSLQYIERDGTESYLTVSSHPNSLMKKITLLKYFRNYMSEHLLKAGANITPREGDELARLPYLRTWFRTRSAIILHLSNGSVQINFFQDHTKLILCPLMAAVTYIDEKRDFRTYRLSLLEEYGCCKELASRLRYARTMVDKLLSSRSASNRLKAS
TDP1 block = inhibitors of human tyrosyl-DNA phosphodiesterase TDP1. hit rate 0.28% among 350,000. AID 485290. recombinant TDP1, AlphaScreen DNA substrate cleavage. Q9NUW8. Potency, µM (highest dose often 130 µM), without a hit: top-dose activity change, negative = inhibition, usual class: inhibitors; note: nearly all actives have a fitted effect of over 40% in size
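E. coli-derived human Tdp1, 1 nM final. Cpd preinc 15 min RT; substrate 15 nM final, 5 min RT; AS bead mix 10 ug/ml final, 10 min RT. Signal loss = tyrosine-FITC cleavage. No-enzyme wells = max signal.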
GCN5L2 inh = inhibitors of human GCN5L2 histone acetyltransferase; Potency, µM (doses to about 58.9 µM), for the others: top-dose activity change, negative = inhibition, most hits filed as inhibitors; hit rate 0.21% among 390,000; GCN5L2 HAT assay, ThioGlo1 CoA-SH fluorescence; Q92830
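Titration-based screen in which CoA formation is detected via maleimide probe ThioGlo1 (50uM) turning fluorescent on thiol reaction; substrates H3(1-25) 75uM and acetyl-CoA 70uM, GCN5L2 20nM, 20 min incubation at room temperature.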
VDR inhibitor = vitamin D3 receptor (human) inhibition. VDR-SRC2-3 peptide fluorescence polarization, 2 h. Potency, µM, inactives show max response, negative = inhibition, actives largely listed as inhibitors. P11473. hit rate 0.93% among 400,000
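Compounds are added to VDR with labelled SRC2-3 coactivator peptide and held 2 h at room temperature. Inhibition of the VDR–peptide interaction is then read as a change in fluorescence polarization.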
TDP1 cell CPT = growth inhibition of DT40 Tdp1-/-;hTDP1 cells with camptothecin (screen for TDP1 inhibitors); AID 686979; chicken DT40 Tdp1-/-;hTDP1 cells + 20 nM CPT, ATP luminescence, 48 h; Potency, µM (highest dose often 46.2 µM), inactives show top-dose activity change, negative = growth inhibition, hits mostly inhibitors; hit rate 12% among 420,000; note: nearly all actives have a fitted effect of over 55% in size
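Chicken DT40 Tdp1-/- cells complemented with human TDP1, 400 cells/well, exposed to compounds plus 20 nM camptothecin for at least 48 h at 37 C; viability read as ATP content by CellTiter-Glo luminescence.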
Active calls of the source: *; [ ] = dose if it differs, or a comment. Calls come from the whole dose curve; as a rule, active = well fitted curve in the direction sought with a large enough effect; inconclusive = small, poorly fitted or top-dose-only effect, or another doubt; inactive = no such curve, though single readings can be large; an effect the other way counts as inactive or inconclusive. % is set by controls: 0 for no effect and ±100 for the full control effect; potency is the fitted concentration of half-maximal effect.

CCOC(=O)N1CCC(=NNC(=O)Cn2ccc(C(F)(F)F)n2)CC1 was read as TDP1 cell noCPT 0%, PLK1 PBD inh -7%, TDP1 block 8%, GCN5L2 inh -9%, VDR inhibitor 5% and TDP1 cell CPT -4%.
For Cc1ccc(S(=O)(=O)N2CCN(c3nc(-c4cccs4)nc4cccnc34)CC2)cc1 the results were TDP1 cell noCPT inconclusive, VDR inhibitor -7% and TDP1 cell CPT 10µM*.
For C=CC(=O)Nc1ccc(N(C)c2ccnc(Nc3ccc(N4CCN(C)CC4)cc3)n2)cc1 the results were TDP1 cell noCPT 16µM*, PLK1 PBD inh -5%, TDP1 block 12%, GCN5L2 inh -9%, VDR inhibitor 8% and TDP1 cell CPT inconclusive.
For O=c1cc(-c2cc3ccccc3o2)c2cc(O)ccc2o1 the results were TDP1 cell noCPT inconclusive, PLK1 PBD inh -11%, TDP1 block 50µM*, GCN5L2 inh -4%, VDR inhibitor 21% and TDP1 cell CPT -47%.
Screening CCCSc1nc2sc3c(c2c(=O)n1-c1ccc(C)c(Cl)c1)CCN(C(C)=O)C3 returned TDP1 cell noCPT 23µM*, TDP1 block 0%, GCN5L2 inh -9%, VDR inhibitor 11% and TDP1 cell CPT 23µM*.
Cc1ccc(-n2c(SCc3cccc(F)c3)nc3[nH]ncc3c2=O)cc1C was read as TDP1 cell noCPT 21µM*, TDP1 block 9%, GCN5L2 inh -6%, VDR inhibitor -4% and TDP1 cell CPT 21µM*.
CCOC(=O)C1=C(COc2ccc(F)cc2Cl)NC(=O)NC1c1cc(C)ccc1C (stereo not given) was read as TDP1 cell noCPT 21µM*, PLK1 PBD inh inconclusive, TDP1 block -2%, GCN5L2 inh 1%, VDR inhibitor -5% and TDP1 cell CPT inconclusive.
Screening Cc1ccc(-c2cn3cccnc3n2)cc1NC(=O)Cc1ccccc1 returned TDP1 cell noCPT 2%, TDP1 block -2%, GCN5L2 inh -3%, VDR inhibitor 1% and TDP1 cell CPT 4%.
COc1cc2c(NC3CCN(C(C)C)CC3)nc(N3CCCN(C)CC3)nc2cc1OCCCN(C)C was read as TDP1 cell noCPT 6.3µM* and TDP1 cell CPT 3.2µM*.
O=C(c1ccccc1F)N(Cc1cc2cc3c(cc2nc1N1CCOCC1)CCC3)CC1CCCO1 (stereo not given) was read as TDP1 cell noCPT inconclusive and TDP1 cell CPT -10%[9.04 µM].
`CCCCCC1Nc2cc(C(F)(F)F)c(S(N)(=O)=O)cc2S(=O)(=O)N1` (stereo not given) gave TDP1 cell noCPT -1% and TDP1 cell CPT -1%.
Screening COc1ccc(C)cc1S(=O)(=O)NCC(c1cccs1)S(=O)(=O)c1ccc(C)cc1 (stereo not given) returned TDP1 cell noCPT inconclusive, TDP1 block 0%, GCN5L2 inh 2%, VDR inhibitor 9% and TDP1 cell CPT 23µM*.
Screening CC1=NOC(=O)/C1=C/c1ccc(O)c(Br)c1 returned TDP1 cell noCPT inconclusive, PLK1 PBD inh inconclusive, GCN5L2 inh 26%, VDR inhibitor inconclusive and TDP1 cell CPT 11%.
For O=C(N/N=C/C(Cl)=C\c1ccccc1)c1ccco1 the results were TDP1 cell noCPT 29µM*, PLK1 PBD inh 1%, TDP1 block 1%, GCN5L2 inh 4%, VDR inhibitor 0% and TDP1 cell CPT -20%.
For CC(C)c1cc(CN2C(C)COCC2C)cc(C(C)C)c1O (stereo not given) the results were TDP1 cell noCPT inconclusive, PLK1 PBD inh -12%, VDR inhibitor 2% and TDP1 cell CPT 21µM*.

Compound activity (PubChem)
